Source: PubChem
The list is not random: actives were taken first. Their share in the collection is about 4.8%.
ssDAF-12 act = activates DAF-12 receptor from parasite S. stercoralis; hit rate 1% among 370,000; activation, % at 6.8 µM; AID 652126; HEK293 ssDAF-12/GRIP1 lit1-tk-luc reporter, luminescence; % of 3 µM dafachronic acid response;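 active means activation above the mean over all tested compounds plus 3 SD, cut at about 0.9% in these data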;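 further: 0% = DMSO-only wells and 100% = 3 µM delta7-dafachronic acid wells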
DAX1 inh-1 = DAX1 (NR0B1) inhibition, primary screen. HEK293T StAR-luciferase reporter, SF-1/DAX-1 repression relief. inhibition, % at 6.8 µM. hit rate 1.1% among 370,000. AID 652010;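 active means inhibition above the mean over all tested compounds plus 3 SD, cut at about 3.6% in these data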;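 further: 0% = DAX-1 cells with DMSO and 100% = cells lacking DAX-1 with DMSO; higher inhibition means more luminescence from relief of DAX-1 repression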
DAX1 inh-2 = inhibits human nuclear receptor DAX1; P51843; HEK293 Gal4-DAX1 luciferase reporter, luminescence; hit rate 0.99% among 340,000; inhibition, % at 6.75 µM; AID 504766;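 active means inhibition above the mean over all tested compounds plus 3 SD, cut at about 4.2% in these data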;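 further: 0% = DAX1-transfected cells with DMSO and 100% = empty-vector control cells with DMSO; inhibition shows as a rise in luminescence from relieved DAX1 repression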
Target sequence (P51843 207-470 limits assumed): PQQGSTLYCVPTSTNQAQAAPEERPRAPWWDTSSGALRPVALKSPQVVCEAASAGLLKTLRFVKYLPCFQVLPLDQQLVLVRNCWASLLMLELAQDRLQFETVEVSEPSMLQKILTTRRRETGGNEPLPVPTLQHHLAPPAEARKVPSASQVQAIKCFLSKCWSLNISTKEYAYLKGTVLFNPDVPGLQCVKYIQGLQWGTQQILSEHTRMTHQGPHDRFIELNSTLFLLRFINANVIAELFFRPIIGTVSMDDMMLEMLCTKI
hgDAF12 agonist = hgDAF-12 agonism, primary luciferase screen; HEK293 GAL4-hgDAF12 UAS-luciferase reporter, agonist luminescence; normalized to butyrate control; activation, % at 6.8 µM; hit rate 1.8% among 370,000;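 active means activation above a cutoff set at the mean of all screened compounds plus 3 SD, cut at about 10% in these data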;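 further: 0% = DMSO wells and 100% = sodium butyrate wells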
SMARCA2 activ = SMARCA2 function activation, primary screen; MG213 cells, MMTV-luciferase reporter, dexamethasone, overnight; activation, % at 9.1 µM; AID 652017; hit rate 1% among 370,000; in the data active means activation above about 7.8%;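 further: 0% = vehicle wells and 100% = reference activator wells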
hcDAF-12 act = H. contortus DAF-12 activation, primary screen | HEK293 hcDAF-12 lit1-tk-luc reporter, luminescence; 0% DMSO, 100% Δ7-dafachronic acid | hit rate 1.4% among 370,000 | activation, % at 6.8 µM;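 active means activation above the mean of all tested compounds plus 3 SD, cut at about 5.5% in these data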;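 further: 100% = response to 3 µM Δ7-dafachronic acid high control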
* hit, by the source's call; . = no result given.

SMILES	ssDAF-12 act	DAX1 inh-1	DAX1 inh-2	hgDAF12 agonist	SMARCA2 activ	hcDAF-12 act
Cc1ccccc1NC(=O)N1CCCC(c2nc(-c3ccc(F)cc3)no2)C1 (centres undefined)	-1.6	0.6	-0.2	3.4	0.5	-1.0
COc1cccc(N=C(N)N)c1	-1.2	-0.2	-1.1	0.0	-3.1	-0.2
Cn1c(COc2ccccc2Br)nc2ccccc21	0.8	1.6	6.0*	9.6	4.9	4.4
Cc1cc2nc(-c3ccc(Cl)cc3)c(CC(C)(C)C)n2c(C)c1Br	0.5	-2.1	.	4.2	3.7	1.6
C[N+]1(C)CC2=Cc3ccccc3CC2C1 (centres undefined)	-1.6	0.5	4.8*	-0.9	-3.9	-1.3
Cc1c(C(=O)OCC(=O)NC(C)c2ccccc2)oc2ccccc12 (centres undefined)	0.6	1.7	0.8	1.4	-0.8	5.7*
Cn1c(/C=C/c2ccccc2[N+](=O)[O-])nc2ccccc2c1=O	-0.8	-0.6	4.5*	2.9	1.0	-0.5
CC(C)CNC(=O)c1cc(-c2ccc3c(c2)OCO3)on1	-0.2	3.0	2.9	8.6	4.5	3.3
N#Cc1c(N)n(CCOC(=O)c2cccc(Br)c2)c2nc3ccccc3nc12	-1.2	-0.7	-0.7	-3.2	0.2	-1.8
Cn1/c(=N\NC(=O)c2ccccc2Cl)sc2ccccc21	-1.1	1.3	1.8	11.9*	3.0	1.0
CCN1C(=O)/C(=C2\SC(N3CCOCC3)=NC2=O)c2ccccc21	-0.5	-0.3	-0.2	0.7	0.7	-1.0
O=C(Nc1ccccn1)c1sc2cc([N+](=O)[O-])ccc2c1Cl	-0.9	0.5	0.8	3.4	3.9	3.8
Fc1ccc(-c2nc3ccc(Cl)cn3c2Cc2cccc(F)c2)cc1	-1.0	1.4	.	2.0	-4.2	0.7
O=C(NCc1ccccc1)c1cc(-c2cccs2)on1	-0.9	1.3	1.9	5.3	-0.3	1.2
COCc1cc(=O)[nH]c(-c2csc(C)n2)n1	-1.1	0.5	2.4	1.1	-1.0	-0.4
Cc1ccc(-c2nc3ccccc3c(=O)n2NC(=O)COc2ccccc2)cc1	-1.3	-0.6	0.4	4.0	3.0	2.6
Cc1ccc(Cc2c(-c3ccc(Cl)cc3)nc3cc(C)c(Br)c(C)n23)cc1	1.2*	4.1*	.	3.2	2.7	2.6
Cc1ccc(-n2nc3ccc(N)cc3n2)c(C)c1	-1.7	-0.2	-1.7	-6.8	-8.6	-6.0
Fc1ccccc1N1CCN(C2CCN(Cc3c[nH]c4ccccc34)CC2)CC1	1.3*	-0.5	-0.2	0.6	-4.2	3.4
CC(=O)N/C(=C/c1ccccc1)C(=O)NC(Cc1ccccc1)C(=O)O (centres undefined)	-0.9	0.0	0.0	10.6*	-1.6	-0.8
COc1cc(C(c2c(C(=O)O)[nH]c3ccccc23)c2c(C(=O)O)[nH]c3ccccc23)ccc1OCc1ccccc1	0.5	-0.2	1.2	0.5	-0.8	5.9*
Cc1c(-n2c(O)c(C3=c4ccccc4=NC3=O)sc2=O)c(=O)n(-c2ccccc2)n1C	1.1*	0.5	-0.2	0.0	-3.5	1.7
CCC(C(=O)O)n1c2ccccc2c2cn[nH]c(=O)c21 (centres undefined)	1.0*	0.1	-0.9	0.7	-2.6	5.3
COc1cccc(C(=O)NN=C2CCCC2)c1	0.6	4.5*	1.8	10.6*	2.0	3.4
CCOC(=O)[C@H]1[C@H]2COc3ccccc3[C@@H]2N2C(=O)c3cc(OC)c(OC)cc3NC(=O)[C@@]12C	-0.6	-0.2	0.5	-1.7	1.2	0.3
C[C@]12CCC[C@H](O1)c1c(cc3c(c1O)C(=O)c1c(O)cc(O)cc1C3=O)O2	-0.8	0.7	5.1*	0.2	-1.0	-0.6
COc1ccc2[nH]c(=O)c(CNc3cccc(C)c3)cc2c1	1.2*	0.9	1.5	10.1	3.8	5.7*
Cc1[nH]c2ccc(C(=O)Nc3ccncc3)cc2c1C	-1.7	-0.5	-1.4	-1.2	-1.9	-3.0
CCCCn1c(=O)[nH]c(=O)c2c1nc(-c1cc(Cl)c(OC)c(OC)c1)n2C	-0.9	0.5	0.5	-0.2	-2.3	0.8
CCC(C)C(NC(N)=O)C(=O)Nc1ccc(C(=O)OC)cc1 (centres undefined)	-1.5	1.3	4.4*	4.2	-3.9	-0.6
